Data reported in PubChem BioAssay (NCATS).
Inconclusive results are not listed. Activity calls are given as the source filed them. Unless noted, the call rests on the fitted dose curve; in most records, active means well fitted curve in the direction sought with a large enough effect; inconclusive means small, poorly fitted or top-dose-only effect, or another doubt; inactive means no such curve, though single readings can be large; an effect the other way counts as inactive or inconclusive.

How the values were obtained:
[1] = qHTS for Inhibitors of Plasmodium falciparum (GB4) proliferation (AID 504315); further: nearly all actives have a fitted effect of over 50% in size; further: potency means the concentration at half of the fitted maximal effect;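 on activity change, negative = inhibition: 0% = DMSO vehicle and -100% = 0.29 µM artemisinin control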
Method in brief: (§1)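 Erythrocytes infected with P. falciparum line (0.3% parasitemia, 2.5% hematocrit final) incubated with compounds 72 h at 37 °C, 5% CO2; SYBR Green lysis buffer added, fluorescence read next day. Normalized to 0.29 uM artemisinin and DMSO.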

[2] = qHTS for Inhibitors of Plasmodium falciparum (7G8) proliferation (AID 504316); further: nearly all actives have a fitted effect of over 65% in size; further: potency means the concentration at half of the fitted maximal effect;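 on activity change, negative = inhibition: series mostly up to about 6.7 µM; 0% = DMSO vehicle and -100% = 0.29 µM artemisinin full kill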
Method in brief: as §1

[3] = qHTS for Inhibitors of Plasmodium falciparum (CP250) proliferation (AID 504320);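 further: plate controls were DMSO vehicle for no effect and 0.29 µM artemisinin control for full effect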
Method in brief: as §1

[4] = target: Atrial natriuretic peptide receptor 1 (Homo sapiens) (UniProt P16066); experiment: Natriuretic polypeptide receptor (hNpr1) antagonism - Pilot CMLD screen (AID 1347052; calls by dose curve;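 further: HEK293 cells with hNpr1 stimulated by hNppA peptide at 0.1 nM; cGMP level read as GloSensor luciferase luminescence after agonist stimulation; series mostly up to about 9.2 µM; on the % scale 0 is the no-effect control and ±100 the full control effect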)
[5] = qHTS for Inhibitors of Plasmodium falciparum (HB3) proliferation (AID 504318); further: nearly all actives have a fitted effect of over 60% in size; further: potency means the concentration at half of the fitted maximal effect;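 on activity change, negative = inhibition: 0% = DMSO vehicle and -100% = artemisinin control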
Method in brief: as §1

[6] = target: Cytochrome P450 2C9 (Homo sapiens) (UniProt P11712); experiment: qHTS Assay for Inhibitors and Substrates of Cytochrome P450 2C9 (AID 883); further: nearly all actives have a fitted effect of over 60% in size; further: potency means the concentration at half of the fitted maximal effect; on activity change, negative = inhibition: on the % scale 0 is the no-effect control and ±100 the full control effect
Method in brief: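 Luminescent read-out of deoxyluciferin hydroxylation, normalized to 57uM sulphaphenazole (AC100). Reaction: 10nM enzyme, 100uM Luciferin-H (equal to KM), 25mM KPO4, 10 min compound preincubation, then 60 min with NADPH regeneration, both at 37C.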

[7] = target: Cytochrome P450 3A4 (Homo sapiens) (UniProt P08684); experiment: qHTS Assay for Inhibitors and Substrates of Cytochrome P450 3A4 (AID 884); further: series mostly up to about 57 µM; on the % scale 0 is the no-effect control and ±100 the full control effect; nearly all actives have a fitted effect of over 50% in size
Method in brief: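 20 nM human CYP3A4 with 25 uM Luciferin-PPXE (at KM) in 200 mM KPO4, preincubated 10 min with compound; NADPH regeneration started a 60 min RT reaction. Luciferin detected by luminescence, normalized to 57 uM ketoconazole as full inhibition.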

[8] = target: Cytochrome P450 2D6 (Homo sapiens) (UniProt P10635); experiment: qHTS Assay for Inhibitors and Substrates of Cytochrome P450 2D6 (AID 891);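 further: luciferin methyl ether substrate demethylated by CYP2D6 with NADPH regeneration; on the % scale 0 is the no-effect control and ±100 the full control effect; nearly all actives have a fitted effect of over 60% in size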
Method in brief: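 Human CYP2D6 (5 nM) with 30 uM Luciferin-ME EGE (at Km) in 100 mM KPO4, compound preincubated 10 min, then NADPH regeneration system for 60 min at room temperature. Luciferin read by luminescence; normalized to 1.43 uM quinidine.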

[9] = target: Cytochrome P450 2C19 (Homo sapiens) (UniProt P33261); experiment: qHTS Assay for Inhibitors and Substrates of Cytochrome P450 2C19 (AID 899); further: nearly all actives have a fitted effect of over 60% in size; further: potency means the concentration at half of the fitted maximal effect; on activity, negative = inhibition: on the % scale 0 is the no-effect control and ±100 the full control effect
Method in brief: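 Luminescence readout of luciferin formed from 10uM Luciferin-H EGE (KM level) by 5 nM CYP2C19 in 50mM KPO4. 60 min NADPH-driven reaction at 37C after 10 min compound preincubation; data scaled to 57uM ketoconazole inhibition.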

[10] = qHTS Assay for Identification of Small Molecule Agonists for Hypoxia Response Element Signaling Pathway (AID 914; active means well fitted activation curve with a large enough effect in the signal ratio, with a control signal flat, not every such curve was filed as active; the % refers to the signal ratio; further: % of control where 0% means no effect); settings: ME-180 (cervical carcinoma) HRE-bla reporter, beta-lactamase ratio, CoCl2, 17 h; hits give high values
Method in brief: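 Reporter activity (beta-lactamase, CCF4 460nm/530nm ratio) in HRE-bla ME-180 cells is recorded after 17 h compound exposure with EC50 CoCl2 at 37 degrees Celsius. AC50 values come from titration data.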

Chain of Cytochrome P450 2C19 (Homo sapiens) (P33261 whole entry, looked up): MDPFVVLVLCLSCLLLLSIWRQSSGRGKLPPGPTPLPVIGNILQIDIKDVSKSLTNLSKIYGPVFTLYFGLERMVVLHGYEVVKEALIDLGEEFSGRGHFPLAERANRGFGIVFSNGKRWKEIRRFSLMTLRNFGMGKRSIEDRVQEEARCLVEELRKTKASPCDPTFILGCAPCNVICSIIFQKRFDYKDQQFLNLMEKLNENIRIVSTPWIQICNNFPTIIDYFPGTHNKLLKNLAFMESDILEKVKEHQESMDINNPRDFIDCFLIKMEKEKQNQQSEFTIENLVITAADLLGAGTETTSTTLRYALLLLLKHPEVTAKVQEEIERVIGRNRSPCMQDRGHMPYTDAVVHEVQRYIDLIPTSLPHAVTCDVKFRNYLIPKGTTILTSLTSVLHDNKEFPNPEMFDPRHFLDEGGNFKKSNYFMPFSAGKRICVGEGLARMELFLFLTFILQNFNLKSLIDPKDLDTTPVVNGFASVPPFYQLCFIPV
Chain of Atrial natriuretic peptide receptor 1 (Homo sapiens) (P16066 whole entry, looked up): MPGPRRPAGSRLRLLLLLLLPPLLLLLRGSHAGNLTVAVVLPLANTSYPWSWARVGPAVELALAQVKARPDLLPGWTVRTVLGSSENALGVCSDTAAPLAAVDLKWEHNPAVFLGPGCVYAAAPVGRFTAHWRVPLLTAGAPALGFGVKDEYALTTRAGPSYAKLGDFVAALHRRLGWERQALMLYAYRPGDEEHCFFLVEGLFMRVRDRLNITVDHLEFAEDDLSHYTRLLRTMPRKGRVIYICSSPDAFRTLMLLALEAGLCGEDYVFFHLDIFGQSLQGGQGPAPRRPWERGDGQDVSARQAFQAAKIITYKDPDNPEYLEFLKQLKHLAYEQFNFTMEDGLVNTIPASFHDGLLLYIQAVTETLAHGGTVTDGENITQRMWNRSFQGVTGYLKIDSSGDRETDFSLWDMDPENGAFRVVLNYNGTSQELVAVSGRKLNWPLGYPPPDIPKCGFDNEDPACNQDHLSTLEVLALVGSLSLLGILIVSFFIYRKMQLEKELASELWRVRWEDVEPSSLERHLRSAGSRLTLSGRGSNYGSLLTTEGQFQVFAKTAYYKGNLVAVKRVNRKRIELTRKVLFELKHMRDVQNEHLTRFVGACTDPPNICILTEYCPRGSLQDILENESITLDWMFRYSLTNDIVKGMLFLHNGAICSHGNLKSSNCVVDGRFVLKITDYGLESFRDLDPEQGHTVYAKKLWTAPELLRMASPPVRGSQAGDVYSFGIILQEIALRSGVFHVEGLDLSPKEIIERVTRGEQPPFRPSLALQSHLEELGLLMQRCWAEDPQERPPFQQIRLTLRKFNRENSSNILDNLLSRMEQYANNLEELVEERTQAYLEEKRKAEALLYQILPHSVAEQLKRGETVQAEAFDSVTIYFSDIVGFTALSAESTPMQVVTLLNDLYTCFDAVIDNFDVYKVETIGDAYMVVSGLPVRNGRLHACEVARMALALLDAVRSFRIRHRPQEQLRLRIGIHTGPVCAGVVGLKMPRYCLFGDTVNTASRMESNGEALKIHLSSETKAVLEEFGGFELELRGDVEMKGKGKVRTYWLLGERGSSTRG
Chain of Cytochrome P450 2C9 (Homo sapiens) (P11712 whole entry, looked up): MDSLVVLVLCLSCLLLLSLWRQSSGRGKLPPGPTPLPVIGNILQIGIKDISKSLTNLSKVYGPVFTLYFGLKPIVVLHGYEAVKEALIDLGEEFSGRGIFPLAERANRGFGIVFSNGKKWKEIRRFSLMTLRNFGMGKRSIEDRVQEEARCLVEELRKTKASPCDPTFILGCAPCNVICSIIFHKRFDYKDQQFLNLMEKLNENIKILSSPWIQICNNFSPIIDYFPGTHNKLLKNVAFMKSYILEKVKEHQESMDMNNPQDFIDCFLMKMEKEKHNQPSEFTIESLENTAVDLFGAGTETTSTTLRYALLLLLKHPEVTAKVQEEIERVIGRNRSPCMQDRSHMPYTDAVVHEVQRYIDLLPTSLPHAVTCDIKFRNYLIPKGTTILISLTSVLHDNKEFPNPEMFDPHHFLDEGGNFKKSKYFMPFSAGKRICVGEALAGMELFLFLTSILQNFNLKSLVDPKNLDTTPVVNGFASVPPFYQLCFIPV
Chain of Cytochrome P450 3A4 (Homo sapiens) (P08684 whole entry, looked up): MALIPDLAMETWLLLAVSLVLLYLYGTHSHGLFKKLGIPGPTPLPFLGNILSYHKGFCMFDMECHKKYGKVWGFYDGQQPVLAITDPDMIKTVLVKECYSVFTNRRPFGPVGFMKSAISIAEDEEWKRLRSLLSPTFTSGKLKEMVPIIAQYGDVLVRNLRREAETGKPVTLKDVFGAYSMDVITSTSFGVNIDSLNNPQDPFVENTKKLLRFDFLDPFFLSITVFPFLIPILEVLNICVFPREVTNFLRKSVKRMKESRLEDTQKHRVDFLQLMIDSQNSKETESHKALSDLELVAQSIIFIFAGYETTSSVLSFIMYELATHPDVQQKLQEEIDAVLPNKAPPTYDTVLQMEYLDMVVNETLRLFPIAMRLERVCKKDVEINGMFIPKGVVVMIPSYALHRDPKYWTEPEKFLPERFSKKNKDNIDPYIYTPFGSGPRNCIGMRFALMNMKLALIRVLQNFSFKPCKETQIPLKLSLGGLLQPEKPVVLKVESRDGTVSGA
Chain of Cytochrome P450 2D6 (Homo sapiens) (P10635 whole entry, looked up): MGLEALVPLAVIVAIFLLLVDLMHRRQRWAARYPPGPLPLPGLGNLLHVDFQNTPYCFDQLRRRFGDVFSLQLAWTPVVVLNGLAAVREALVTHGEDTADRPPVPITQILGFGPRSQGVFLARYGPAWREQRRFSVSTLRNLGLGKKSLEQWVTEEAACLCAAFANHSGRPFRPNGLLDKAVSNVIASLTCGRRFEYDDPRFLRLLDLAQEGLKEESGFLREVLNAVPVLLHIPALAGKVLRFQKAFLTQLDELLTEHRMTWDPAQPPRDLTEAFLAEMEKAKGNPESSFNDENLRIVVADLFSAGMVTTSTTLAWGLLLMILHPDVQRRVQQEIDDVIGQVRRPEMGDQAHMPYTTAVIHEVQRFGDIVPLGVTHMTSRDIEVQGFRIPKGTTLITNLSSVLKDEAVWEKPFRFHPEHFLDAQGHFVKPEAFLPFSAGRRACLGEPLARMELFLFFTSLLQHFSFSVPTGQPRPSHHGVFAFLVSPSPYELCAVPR

C=CC1=C2C=C(C3CC3)N(C3CCCCC3)C=C2C(=O)C(C)(OC(=O)c2ccco2)C1=O (configuration not stated)
inactive: Potency [1] | Potency [2] | Potency [3] | Potency [4]

CC1=C2[C@H](O)[C@H]([C@@H](C)C(=O)NCCC(C)C)CC[C@@]2(C)C=CC1=O
inactive: Potency [1] | Potency [2] | Potency [3] | Potency [4]

C=CCN1C(=O)[C@]2(O[C@H](C)CC3=CCCC32)c2c(Br)cccc21 (some centres not stated)
inactive: Potency [1] | Potency [2] | Potency [3] | Potency [4]

O=C1[C@@H]2[C@H]3[C@H](O)[C@H](O)CC(=NOC[C@@H](O)COCc4ccco4)[C@@H]3CC[C@H]2C(=O)N1C1CCCCC1
inactive: Potency [1] | Potency [2] | Potency [5] | Potency [3] | Potency [4]

O=C(NC(CC1=CCCCC1)c1ccc2c(c1)OCO2)C(F)(F)F (configuration not stated)
inactive: Potency [1] | Potency [2] | Potency [3] | Potency [4]

COc1cc(CO[C@H]2C=C[C@@H](c3ccccc3)O[C@H]2CO)cc(OC)c1
inactive: Potency [1] | Potency [2] | Potency [3] | Potency [4]

COC(=O)N[C@H](C(C(=O)OC)=C(C)NCc1ccccc1)c1cccc(C)c1
inactive: Potency [1] | Potency [2] | Potency [3] | Potency [4]

Cc1cc(O)cc(O)c1C(=O)OC1(C)C(=O)C=C2C=C(C=CC(=O)O)OC=C2C1=O (configuration not stated)
inactive: Potency [1] | Potency [2] | Potency [3] | Potency [4]

CNc1ccccc1C(=O)OCC(C)=O
inactive: activity change, negative = inhibition [6] 24.8% [at 11.4 µM] | activity change, negative = inhibition [7] -11.5% [at 11.4 µM] | activity change, negative = inhibition [8] 9.06% [at 11.4 µM] | activity, negative = inhibition [9] -17.8% [at 11.4 µM] | Potency [1] | Potency [2] | Potency [5] | Potency [3] | Potency [4]

C[C@@H]1CC[C@H]2C(=O)O[C@H](CN=[N+]=[N-])CN2[C@@H]1c1ccc(Br)cc1
active: Potency [9] 398 nM
inactive: activation [10] 9.69% | Potency [1] | Potency [2] | Potency [5] | Potency [3] | Potency [4]

COC(=O)N[C@@H](c1cccc(C)c1)[C@]1(C(=O)OC)CCCC1=O
inactive: Potency [1] | Potency [2] | Potency [5] | Potency [3] | Potency [4]

C[C@H]1Cc2c(-c3ccccc3)nc3c(c2CO1)CN(C(=O)Nc1cccc(C#N)c1)CC3
inactive: Potency [1] | Potency [2] | Potency [3] | Potency [4]

O=C1CCC=C1C(O)c1ccc2c(c1)OCO2 (configuration not stated)
inactive: Potency [1] | Potency [2] | Potency [3] | Potency [4]

COC1=C[C@H](C(=O)NCc2ccc(Br)cc2)[C@H](C)[C@@H](c2ccccc2)CC1=O
inactive: Potency [1] | Potency [2] | Potency [3] | Potency [4]

CCN1C(=O)N[C@@H](CCc2ccccc2)[C@@H](C(=O)OC)[C@H]1C
inactive: Potency [1] | Potency [2] | Potency [5] | Potency [3] | Potency [4]

CC(CCC(=O)OC[C@H]1O[C@H](C#Cc2ccccc2)C=C[C@H]1Oc1ccc(C)cc1)=NO[C@H](C)c1cn([C@@H]2COC[C@@H]2O)nn1
inactive: Potency [1] | Potency [2] | Potency [3] | Potency [4]

COc1cccc([C@H]2Oc3ccc(OC)cc3C(=NOC[C@@H](O)COCc3ccco3)[C@H]2O)c1
inactive: Potency [1] | Potency [2] | Potency [3] | Potency [4]

CC(C)=CCN1C(=O)[C@@]2(CC(C)=C[C@@H](COCc3ccccc3)O2)c2ccccc21
inactive: Potency [1] | Potency [3] | Potency [4]
active: Potency [2] 1900 nM

O=C1CCCC=C1[C@@H](O)CCOC(c1ccccc1)(c1ccccc1)c1ccccc1
inactive: Potency [4]
active: Potency [6] 794 nM | Potency [9] 251 nM | Potency [1] 1510 nM | Potency [2] 1690 nM | Potency [5] 1510 nM

COC(=O)CCCC1=CC2=C(c3ccccc3)C(=O)C(C)(OC(=O)C3CCCC3)C(=O)C2=CN1c1ccc(OC)cc1 (configuration not stated)
inactive: Potency [1] | Potency [2] | Potency [3] | Potency [4]

COC(=O)c1ccc(CN2C(=O)[C@]3(OCCC=C[C@@H]3C)c3cc(OC)ccc32)cc1
inactive: Potency [1] | Potency [2] | Potency [3] | Potency [4]

O=C(C=Cc1ccc2c(c1)OCO2)c1ccc(F)cc1
inactive: Potency [1] | Potency [2] | Potency [5] | Potency [3] | Potency [4]

CCCCCCCc1cc2ccccc2c2c(C(=O)OC)cc(C(=O)OC)n12
inactive: Potency [1] | Potency [2] | Potency [5] | Potency [3] | Potency [4]

COc1cccc([C@@H]2Oc3ccc(OC)cc3C[C@@H]2OC(=O)N[C@H]2CCCc3ccccc32)c1
active: Potency [2] 1510 nM
inactive: Potency [1] | Potency [3] | Potency [4]

CC1(C)CC(=O)C2=C(C1)O[C@@]1(c3ccsc3)Cc3cc(C#N)ccc3[C@H]2O1
inactive: Potency [1] | Potency [5] | Potency [3] | Potency [4]

COC(=O)C1=C(C(=O)OC)[C@@H]2N(CC=C(C)C)c3ccccc3[C@@]23CCC(=O)N(Cc2cccc(C(F)(F)F)c2)C3=N1
inactive: Potency [4]
active: Potency [1] 849 nM | Potency [5] 2940 nM

COC(=O)CCCC1=CC2=CC(=O)C(C)(OC(=O)c3cccs3)C(=O)C2=CN1CCCOC(C)C (configuration not stated)
inactive: Potency [1] | Potency [5] | Potency [3] | Potency [4]
